# Assay results: the supplement of paper PMC10338343
# ± gives the standard deviation.
# Tested on: MILI (PIWIL2) piRISC loaded with L1MC piRNA (26 nt)
# Assay: pre-steady-state target cleavage rate (min^-1); guide: L1MC piRNA 5'p-UAACUAAAUACUAUGCAAGCUGUAGG; MIWI and MILI are mouse PIWI proteins and EfPiwi is from a freshwater sponge; tags in brackets are library labels; higher = faster piRNA-guided slicing of the target
# Conditions: auxiliary factor: 500 nM mouse GTSF1
# Method: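 Cleave-'n-Seq: a library of target RNAs (target site embedded in constant flanks, ACAGCATTCCGCGTTAGTGATATCCG... 5' flank; DNA-blocked outside the site) at 0.1 nM was incubated with 1 nM active mouse MILI or MIWI piRISC (synthetic 5'-monophosphorylated piRNA guide) with or without 500 nM mouse GTSF1 at 33 °C for 1 min to 16 h. Uncleaved targets were sequenced and normalised to non-target controls, and the pooled three trials were fitted to a burst-and-steady-state model to give the pre-steady-state cleavage rate (min^-1; k3 is constrained to at most 1e-4). Sequence is the target site only; target names encode pairing extent (gX:gY) and contiguous / 1-mismatch / 2-mismatch / bulge geometry. Fits with R² ≤ 0 are excluded.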
row,Sequence,pre-steady-state target cleavage rate
1,UCCUGGAUGAGCUUUGCAUAGUAUUUAGUUA,0.181 ± 0.013
2,UCCUGCUACACCUUGCAUAGAAUUUAGUUA,0.0952 ± 0.037
3,UCCUCCUACACCUUGCAUUGUAUUUAGUUA,0.184 ± 0.021
4,UCCUGCAAGAGCUUGCAUAGUAUUUAGUUA,0.292 ± 0.025
5,UCCUGGUAGAGCUUGGAUAGUAUUUAGUUA,0.15 ± 0.0091
6,UCCUGGAACACCUUGCUUAGUAUUUAGUUA,0.155 ± 0.028
7,UCCUCCUACAGCUUGCAUAGUAUUUGGUUA,0.279 ± 0.024
8,UCCUCCUUCUGCUUGCAUAGUAUUUAGUUA,0.269 ± 0.018
9,UCCUGGAUCAGCUUGCAUAGUAUCUUAGUUA,0.234 ± 0.021
10,UCCUGGAUGUCGUAUGCAUAGUAUUUAGUUA,0.0833 ± 0.012
11,UCCUGGAACAGCUUGCAUAGUUAAUAGUUA,0.0282 ± 0.01
12,UCCUGGAUCAGCUACCAUAGUAUUUAGUAA,0.127 ± 0.012
13,UCCUGCUACAGCUUGGUAAGUAUUUAGAAA,0.0107 ± 0.0045
14,UCCUGGAACAGCUUGCAUAGAUAUUUAGUUA,0.0184 ± 0.0071
15,UCCUCCUACAGCUUGCAUAUAUUUAGUUA,0.0398 ± 0.0083
16,UCCUGGAACAGGAUGCAUAGUAUUUAGUUA,0.285 ± 0.016
17,UCCUGCUACACCUUGGAUAGUAUUUAGUUA,0.122 ± 0.021
18,UCCUGGUACAGGUUGCAUAGUAUAUAGUUA,0.42 ± 0.089
19,UCCUGGAACUGCUUGCAUAGUUUUUAGUUA,0.0358 ± 0.0071
20,UCCUGGUACAGCUUGCAUAGUAUAUUAGUUA,0.26 ± 0.039
21,UCCUCCUACAGCAUGCAUAGAAUUUAGUUA,0.176 ± 0.044
22,UCCUGCUACAGCUUGCAUAGUAUUUACAAA,0.153 ± 0.039
23,UCCUGGAUGUGCUUGCAAACUAUUUAGUUA,0.00852 ± 0.0038
24,UCCUGGAUGUCCUUGCAUAGUAUAUUAGUUA,0.188 ± 0.034

# Same assay, conditions: auxiliary factor: none (no GTSF1)
row,Sequence,pre-steady-state target cleavage rate
1,UCCUGGAUGAGCUUUGCAUAGUAUUUAGUUA,0.0103 ± 0.0021
2,UCCUCCUACACCUUGCAUUGUAUUUAGUUA,0.0078 ± 0.002
3,UCCUGCAAGAGCUUGCAUAGUAUUUAGUUA,0.00624 ± 0.0028
4,UCCUGGUAGAGCUUGGAUAGUAUUUAGUUA,0.00624 ± 0.0029
5,UCCUGGAACACCUUGCUUAGUAUUUAGUUA,0.00581 ± 0.0019
6,UCCUCCUACAGCUUGCAUAGUAUUUGGUUA,0.00706 ± 0.0026
7,UCCUCCUUCUGCUUGCAUAGUAUUUAGUUA,0.00966 ± 0.002
8,UCCUGGAUCAGCUUGCAUAGUAUCUUAGUUA,0.00648 ± 0.0025
9,UCCUGGAUGUCGUAUGCAUAGUAUUUAGUUA,0.00487 ± 0.0028
10,UCCUGGAACAGCUUGCAUAGAUAUUUAGUUA,0.00387 ± 0.0025
11,UCCUGGAACAGGAUGCAUAGUAUUUAGUUA,0.0116 ± 0.0027
12,UCCUGCUACACCUUGGAUAGUAUUUAGUUA,0.00552 ± 0.0022
13,UCCUGGUACAGGUUGCAUAGUAUAUAGUUA,0.00855 ± 0.0029
14,UCCUGGAACUGCUUGCAUAGUUUUUAGUUA,0.00455 ± 0.0018
15,UCCUGGUACAGCUUGCAUAGUAUAUUAGUUA,0.0117 ± 0.0038
16,UCCUGGAUGUCCUUGCAUAGUAUAUUAGUUA,0.00666 ± 0.0032
